Data on eleven molecules can be found in PubChem BioAssay (NCATS).

Assay [1] addresses Glucocorticoid receptor (Homo sapiens) (UniProt P04150). The assay is described as follows: GR-GFP Redistribution (AID 450;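 active means compounds whose dose series gives a full or clear partial fitted curve of increased nuclear translocation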; further: potency means the concentration at half of the fitted maximal effect). The conditions noted are these: U2OS GR-GFP nuclear translocation, laser cytometry, 2 h.
Assay [2] shares this target. The assay is described as follows: GR-EFC Redistribution (AID 451; calls by dose curve; further: potency means the concentration at half of the fitted maximal effect). The conditions noted are these: CHO-K1 GR-EFC translocation, beta-gal luminescence, 2 h. The procedure, abridged: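 CHO-K1 cells stably expressing nuclear-localized β-gal enzyme acceptor and GR fused C-terminally to the enzyme donor fragment; ligand-driven nuclear translocation restores β-gal by complementation. Compounds titrated up to 46 uM final, 2 h at 37 °C; luminescence read.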

Assay [3] addresses Mitogen-activated protein kinase 10 (Mus musculus) (UniProt Q61831). As to the kind of experiment: JNK3 AlphaScreen Assay (AID 530; active means well fitted curve in either direction with a large enough effect, not every such curve was filed as active;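 further: kinase came from lysate of stimulated human HepG2 cells; signal reports phosphorylation of biotinylated GST-cJun 1-79 at Ser73 with 10 µM ATP; series mostly up to about 57 µM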). In a few lines: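 Biotinylated GST-cJun(1-79) served as substrate for JNK3 in HepG2 lysates stimulated with IL-1beta and TNF-alpha. ATP was 10 uM final, pH 7.6. Ser73 phosphorylation was quantified by AlphaScreen (680 nm excitation).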
In assay [4] the target is Ubiquitin carboxyl-terminal hydrolase 1 (Homo sapiens) (UniProt O94782). As to the kind of experiment: Inhibitors of USP1/UAF1: Pilot qHTS (AID 504865).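 Further: rhodamine fluorescence freed from ubiquitin-rhodamine substrate followed over time; top concentration of the series differs between compounds; nearly all actives have a fitted effect of over 35% in size.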 In a few lines:
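In 50mM HEPES pH 7.8 containing 0.5mM EDTA, 1mM TCEP, 0.1 mg/ml BSA and 0.01% Tween-20, 1nM USP1/UAF1 is exposed to compound for 15 min, then Ub-Rho (150nM final) is added and fluorescence is read over time.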
(In qHTS, concentration-response curves come from the screen itself.)

Assay [5] concerns the target DNA dC->dU-editing enzyme APOBEC-3G (Homo sapiens) (UniProt Q9HC16). The assay is described as follows: qHTS for inhibitors of Vif-A3G interactions: Validation (AID 588379). The procedure, abridged:
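Yellow fluorescence (Ex 488, Em 500-530) of Vif-coexpressing HeLa A3G-eYFP cells, scanned by Acumen cytometer, reports blocked A3G degradation. Cells plated at 700/well overnight at 37 deg C before compound addition, then a further overnight compound incubation at 37 deg C.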

Assay [6] relates to Zika virus NS2B-NS3 protease. The assay is described as follows: Primary screen GU AMC qHTS for Zika virus inhibitors (AID 1347154). Further: nearly all actives have a fitted effect of over 70% in size. The procedure, abridged: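 Unlinked Zika NS2B hydrophilic domain/NS3 protease domain noncovalent complex (25 nM final) in 10 mM Tris-HCl pH 8.0, 0.01% Tween 20, with AMC peptide substrate. Fluorescence (ex 340, em 450 nm) change over 15 min, room temperature; percent inhibition fitted to 4-parameter Hill equation.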

A short description of assay [7]: Primary qHTS for small molecule stabilizers of the endoplasmic reticulum resident proteome: Secreted ER Calcium Modulated Protein (SERCaMP) assay (AID 1508630). In a few lines:
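The SH-SY5Y reporter protocol was run at 3 concentrations up to 38.3 uM (primary) or 11 concentrations (follow-up): 16 h compound, 100 nM thapsigargin for 4 h, then extracellular luciferase luminescence.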

In assay [8] the target is Cytochrome P450 1A2 (Homo sapiens) (UniProt P05177). The assay is described as follows: p450-cyp1a2 (AID 410; calls by dose curve). The procedure, abridged: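 Read-out is luminescence from luciferin produced by CYP1A2 demethylation of Luciferin-ME (100uM, at Km). Detection reagent stopped the 60 min NADPH-dependent reaction; signals were normalized to 57 uM furafylline.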
Assay [9] concerns the target 3',5'-cyclic-AMP phosphodiesterase 4B (Homo sapiens) (UniProt Q07343). As to the kind of experiment: qHTS Assay for Inhibitors of PDE-IV (AID 607; active means well fitted activation curve with a large enough effect in the main read-out, with a control signal flat, not every such curve was filed as active). In a few lines: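 The readout is membrane depolarisation from a cAMP-sensing CNG channel, detected with a potential dye at ex 535/em 590. Cells were HEK293-derived (endogenous PDE-IV) at 1000 cells/well, titrated up to 22.9 uM final.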

Assay [10] has as its target Cytochrome P450 3A4 (Homo sapiens) (UniProt P08684). The assay is described as follows: qHTS Assay for Activators of Cytochrome P450 3A4 (AID 885). Further: nearly all actives have a fitted effect of over 65% in size. The procedure, abridged: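 Activators are scored by enhanced luminescence from CYP3A4 conversion of luciferin-PPXE (25uM, equal to KM) to luciferin, after 60 min at RT with an NADPH-regenerating system.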
For assay [11], the target named is Cytochrome P450 2C9 (Homo sapiens) (UniProt P11712). As to the kind of experiment: qHTS Assay for Inhibitors and Substrates of Cytochrome P450 2C9 (AID 883). Further: potency means the concentration at half of the fitted maximal effect; nearly all actives have a fitted effect of over 60% in size. In a few lines:
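A luminogenic readout tracked human CYP2C9 (10nM) converting deoxyluciferin (100uM, at KM) in 25mM KPO4 during 60 min at 37C with regenerated NADPH. Values normalized to 57uM sulphaphenazole as complete inhibition.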

Assay [12] has as its target Cytochrome P450 3A4 (Homo sapiens) (UniProt P08684). As to the kind of experiment: qHTS Assay for Inhibitors and Substrates of Cytochrome P450 3A4 (AID 884). Further: nearly all actives have a fitted effect of over 50% in size. Further: potency means the concentration at half of the fitted maximal effect. The procedure, abridged: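 Luminescent readout of luciferin produced by CYP3A4 (20 nM) dealkylation of Luciferin-PPXE, 25 uM (its KM). NADPH-driven reaction ran 60 min at RT after 10 min compound preincubation; data scaled to 57 uM ketoconazole as 100% inhibition.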

Each structure is given as a SMILES string. A number with no mark means an inactive call. Inconclusive results are not listed. Calls of active or inactive are those of the source. Unless noted, the call rests on the fitted dose curve; in most records, active means well fitted curve in the direction sought with a large enough effect; inconclusive means small, poorly fitted or top-dose-only effect, or another doubt; inactive means no such curve, though single readings can be large; an effect the other way counts as inactive or inconclusive.

Chain of 3',5'-cyclic-AMP phosphodiesterase 4B (Homo sapiens) (Q07343 whole entry, looked up): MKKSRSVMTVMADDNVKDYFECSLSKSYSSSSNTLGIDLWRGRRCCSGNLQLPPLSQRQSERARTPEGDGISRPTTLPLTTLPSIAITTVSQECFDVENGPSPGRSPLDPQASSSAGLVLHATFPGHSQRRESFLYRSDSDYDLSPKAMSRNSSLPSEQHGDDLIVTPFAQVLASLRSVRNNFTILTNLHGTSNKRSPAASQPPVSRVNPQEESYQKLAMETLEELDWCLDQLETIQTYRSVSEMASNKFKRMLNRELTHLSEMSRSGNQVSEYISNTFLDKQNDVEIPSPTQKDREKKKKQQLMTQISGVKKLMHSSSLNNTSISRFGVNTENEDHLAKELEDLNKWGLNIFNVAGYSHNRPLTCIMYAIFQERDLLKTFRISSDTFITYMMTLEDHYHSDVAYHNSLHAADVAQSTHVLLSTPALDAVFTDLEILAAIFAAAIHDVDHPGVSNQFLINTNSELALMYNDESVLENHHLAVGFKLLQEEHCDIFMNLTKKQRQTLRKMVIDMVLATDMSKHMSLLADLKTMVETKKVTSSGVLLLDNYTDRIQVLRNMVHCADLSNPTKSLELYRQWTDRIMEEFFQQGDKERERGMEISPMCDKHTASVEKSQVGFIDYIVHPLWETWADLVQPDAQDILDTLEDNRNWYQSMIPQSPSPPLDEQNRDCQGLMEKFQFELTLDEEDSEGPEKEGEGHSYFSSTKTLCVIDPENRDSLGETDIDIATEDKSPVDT
Chain of DNA dC->dU-editing enzyme APOBEC-3G (Homo sapiens) (Q9HC16 whole entry, looked up): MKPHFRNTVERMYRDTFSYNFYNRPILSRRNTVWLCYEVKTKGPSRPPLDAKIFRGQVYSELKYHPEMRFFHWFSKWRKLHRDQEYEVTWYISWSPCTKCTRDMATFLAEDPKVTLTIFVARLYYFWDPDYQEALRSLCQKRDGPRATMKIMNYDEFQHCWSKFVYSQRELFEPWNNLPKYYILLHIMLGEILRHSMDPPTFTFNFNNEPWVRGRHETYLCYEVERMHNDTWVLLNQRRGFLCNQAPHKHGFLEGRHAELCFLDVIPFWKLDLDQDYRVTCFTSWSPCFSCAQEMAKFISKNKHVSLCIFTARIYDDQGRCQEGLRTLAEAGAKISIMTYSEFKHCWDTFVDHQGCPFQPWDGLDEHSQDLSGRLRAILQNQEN
Chain of Cytochrome P450 3A4 (Homo sapiens) (P08684 whole entry, looked up): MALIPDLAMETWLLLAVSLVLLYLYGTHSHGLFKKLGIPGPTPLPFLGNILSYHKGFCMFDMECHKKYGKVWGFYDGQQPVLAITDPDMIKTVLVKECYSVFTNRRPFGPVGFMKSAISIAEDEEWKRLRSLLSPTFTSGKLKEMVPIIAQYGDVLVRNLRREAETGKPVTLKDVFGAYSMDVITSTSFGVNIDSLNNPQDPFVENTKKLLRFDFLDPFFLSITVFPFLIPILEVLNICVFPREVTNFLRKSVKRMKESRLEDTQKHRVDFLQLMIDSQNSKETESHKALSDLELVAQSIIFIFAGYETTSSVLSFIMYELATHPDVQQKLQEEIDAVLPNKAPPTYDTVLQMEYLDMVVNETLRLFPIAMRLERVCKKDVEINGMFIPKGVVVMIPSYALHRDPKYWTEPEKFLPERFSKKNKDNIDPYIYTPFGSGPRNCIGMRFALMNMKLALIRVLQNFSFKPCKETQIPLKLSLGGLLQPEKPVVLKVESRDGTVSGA
Chain of Glucocorticoid receptor (Homo sapiens) (P04150 whole entry, looked up, the tested form may be a part): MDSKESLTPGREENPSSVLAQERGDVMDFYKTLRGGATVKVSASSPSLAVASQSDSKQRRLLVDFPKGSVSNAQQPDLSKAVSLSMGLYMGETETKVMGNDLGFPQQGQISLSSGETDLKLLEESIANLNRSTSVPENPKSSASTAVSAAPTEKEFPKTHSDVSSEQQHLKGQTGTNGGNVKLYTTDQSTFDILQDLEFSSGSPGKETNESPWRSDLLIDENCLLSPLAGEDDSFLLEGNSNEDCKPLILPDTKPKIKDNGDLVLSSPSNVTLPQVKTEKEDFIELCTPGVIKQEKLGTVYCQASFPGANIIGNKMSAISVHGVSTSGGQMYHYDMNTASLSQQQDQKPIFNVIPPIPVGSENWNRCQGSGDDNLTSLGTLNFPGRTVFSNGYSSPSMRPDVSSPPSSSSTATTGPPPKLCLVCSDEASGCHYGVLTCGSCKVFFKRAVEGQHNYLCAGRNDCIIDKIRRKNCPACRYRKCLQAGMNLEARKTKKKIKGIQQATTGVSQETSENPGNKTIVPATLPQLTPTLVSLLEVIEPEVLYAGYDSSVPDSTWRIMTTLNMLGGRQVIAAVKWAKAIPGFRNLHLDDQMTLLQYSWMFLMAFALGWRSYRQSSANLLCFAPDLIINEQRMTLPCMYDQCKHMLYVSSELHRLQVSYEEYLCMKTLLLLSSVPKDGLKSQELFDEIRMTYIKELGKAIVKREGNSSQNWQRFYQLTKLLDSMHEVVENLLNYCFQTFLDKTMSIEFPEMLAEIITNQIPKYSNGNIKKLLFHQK
Chain of Ubiquitin carboxyl-terminal hydrolase 1 (Homo sapiens) (O94782 whole entry, looked up): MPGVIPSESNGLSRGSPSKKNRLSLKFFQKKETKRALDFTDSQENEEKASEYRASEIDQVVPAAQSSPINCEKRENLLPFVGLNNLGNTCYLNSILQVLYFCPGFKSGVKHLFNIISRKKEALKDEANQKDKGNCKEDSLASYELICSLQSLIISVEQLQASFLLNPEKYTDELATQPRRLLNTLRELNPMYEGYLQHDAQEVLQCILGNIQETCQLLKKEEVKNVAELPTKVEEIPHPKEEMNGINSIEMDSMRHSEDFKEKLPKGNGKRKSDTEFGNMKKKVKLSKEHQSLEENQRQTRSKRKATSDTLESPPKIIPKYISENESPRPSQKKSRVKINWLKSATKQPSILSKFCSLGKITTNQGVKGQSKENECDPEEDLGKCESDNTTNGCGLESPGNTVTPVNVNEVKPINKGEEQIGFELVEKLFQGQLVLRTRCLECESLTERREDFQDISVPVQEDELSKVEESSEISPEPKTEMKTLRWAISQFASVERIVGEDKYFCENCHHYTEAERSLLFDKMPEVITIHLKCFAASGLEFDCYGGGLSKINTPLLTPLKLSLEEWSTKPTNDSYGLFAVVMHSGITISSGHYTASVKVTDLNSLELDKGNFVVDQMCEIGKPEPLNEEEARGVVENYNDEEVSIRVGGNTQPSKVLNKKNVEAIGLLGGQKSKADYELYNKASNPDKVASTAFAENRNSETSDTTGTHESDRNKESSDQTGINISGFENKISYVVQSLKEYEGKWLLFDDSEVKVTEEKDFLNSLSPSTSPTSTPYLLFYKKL
Chain of Cytochrome P450 1A2 (Homo sapiens) (P05177 whole entry, looked up): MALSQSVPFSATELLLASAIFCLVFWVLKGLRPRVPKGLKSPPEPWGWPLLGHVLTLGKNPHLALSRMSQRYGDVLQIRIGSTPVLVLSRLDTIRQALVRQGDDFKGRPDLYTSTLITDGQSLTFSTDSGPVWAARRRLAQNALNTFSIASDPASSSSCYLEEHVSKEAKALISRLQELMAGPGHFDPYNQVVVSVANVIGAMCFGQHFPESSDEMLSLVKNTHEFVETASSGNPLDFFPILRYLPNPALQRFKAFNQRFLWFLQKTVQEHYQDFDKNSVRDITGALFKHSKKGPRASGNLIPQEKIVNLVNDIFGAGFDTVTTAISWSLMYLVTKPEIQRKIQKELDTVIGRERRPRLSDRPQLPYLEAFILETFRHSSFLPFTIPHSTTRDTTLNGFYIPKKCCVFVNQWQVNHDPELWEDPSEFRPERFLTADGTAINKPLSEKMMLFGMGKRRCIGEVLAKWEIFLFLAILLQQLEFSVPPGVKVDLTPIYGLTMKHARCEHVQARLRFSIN
Chain of Cytochrome P450 2C9 (Homo sapiens) (P11712 whole entry, looked up): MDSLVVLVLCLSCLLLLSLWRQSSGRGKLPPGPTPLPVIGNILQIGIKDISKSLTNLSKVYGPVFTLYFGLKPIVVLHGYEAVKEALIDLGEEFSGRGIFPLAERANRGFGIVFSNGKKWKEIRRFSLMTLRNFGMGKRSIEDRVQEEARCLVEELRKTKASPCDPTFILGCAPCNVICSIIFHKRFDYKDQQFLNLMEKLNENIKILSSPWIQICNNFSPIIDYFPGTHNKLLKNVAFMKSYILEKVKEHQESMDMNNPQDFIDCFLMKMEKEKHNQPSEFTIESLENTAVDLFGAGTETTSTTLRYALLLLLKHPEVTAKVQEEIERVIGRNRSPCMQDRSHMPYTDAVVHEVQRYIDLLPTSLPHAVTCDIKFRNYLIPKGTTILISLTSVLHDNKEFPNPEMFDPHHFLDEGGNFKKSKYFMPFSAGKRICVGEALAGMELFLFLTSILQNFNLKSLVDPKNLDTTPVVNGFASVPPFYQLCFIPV

As to `CCCCCCCC(=O)O[C@H](CC(=O)O)C[N+](C)(C)C`, the Potency in assay [1] and in assay [2] was over 46 µM each time. Besides, the Potency entry in [3], in assay [4], in assay [5], in assay [6] and in assay [7] was “inactive” each time.
Consider `CC[C@@H](C)[C@H]1O[C@]2(CC[C@@H]1C)C[C@@H]1C[C@H](C/C=C(/C)[C@H](O[C@@H]3C[C@H](OC)[C@H](O[C@@H]4C[C@H](OC)[C@@H](O)[C@H](C)O4)[C@H](C)O3)[C@@H](C)/C=C\C=C3CO[C@@H]4[C@H](O)C(C)=C[C@@H](C(=O)O1)[C@]34O)O2` (tested in a mixture with another compound), for which the Potency result in assay [8], in [9], in assay [5], in assay [6] and in [7] was “inactive” throughout. The Potency in assay [1] and in [2] was over 46 µM throughout.
As to `COc1ccc(C(OCCN2CCC[C@@H](C(=O)O)C2)(c2ccc(OC)cc2)c2ccc(OC)cc2)cc1`, the Potency in [1] and in [2] was over 46 µM in each case. Further, the Potency result in [3], in [9], in [10], in assay [5], in assay [6] and in [7] was “inactive” throughout.
Turning to `COc1cc([C@@H]2c3cc4c(cc3[C@@H](O[C@@H]3O[C@H]5CO[C@@H](C)O[C@@H]5[C@@H](O)[C@H]3O)[C@@H]3COC(=O)[C@@H]23)OCO4)cc(OC)c1O`, the Potency result in assay [3], in [9], in assay [5], in assay [6] and in assay [7] was “inactive” in each case.
In the case of `CS(=O)(=O)c1ccc(-c2cc(Br)sc2-c2ccc(F)cc2)cc1`, the Potency in [1] is over 46 µM; in [2], over 46 µM; in assay [11], 0.794 µM (active). The Potency entry in [3], in [5], in assay [6] and in assay [7] was “inactive” in each case.
As to `COc1cc(C=O)c([N+](=O)[O-])cc1OC`, the Potency entry in assay [10], in [6] and in assay [7] was “inactive” each time.
For `COc1ccc2[nH]cc(CC(N)C(=O)O)c2c1` (stereo not given), the Potency result in assay [4], in assay [5], in assay [6] and in assay [7] was “inactive” in each case.
In the case of `C#CCCCCCCCCCCCCCCCC(=O)O`, the Potency in [1] is over 46 µM. The Potency result in [9], in assay [6] and in [7] was “inactive” each time.
As to `C[C@@H]1c2ccccc2CN1CC1=NCCN1`, the Potency in assay [1] and in assay [2] was over 46 µM in each case. For the same molecule, the Potency entry in assay [3], in [9], in assay [10], in [5], in assay [6] and in [7] was “inactive” throughout.
With `CC(=O)N(OCc1ccccc1)[C@@H]1c2cc(C#N)ccc2OC(C)(C)[C@H]1O`, in assay [12], the Potency is 15.8 µM (active). The Potency entry in [10], in assay [6] and in assay [7] was “inactive” each time.
Consider `CCN(CC)CCCCC1CCN(CC(=O)N2c3ccccc3C(=O)Nc3cccnc32)CC1`, for which the Potency result in [12], in [6] and in assay [7] was “inactive” throughout.
